Many of the other results were omitted from the sample, so hits are more common in it than they were.
TTR transcr act – increases transthyretin transcription. SH-SY5Y TTR promoter Gaussia luciferase, luminescence; 100% = recombinant luciferase protein wells. 92,000 tested, 1.3% active. AID 1117267. activation, % at 16.7 µM;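 active means activation above the mean of all tested compounds plus 3 SD, cut at about 9.5% in these data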;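 further: cells exposed to compounds for one day before reading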
HuH7 TTR inh – counter-screen for TTR activators: TTR transcription inhibitors in HuH7 cells; shares compounds with TTR transcr act; HuH7 TTR promoter-Gaussia luciferase reporter, luminescence; inhibition, % at 16.7 µM; 1,100 tested, 4% active;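 active means average inhibition above the solvent-only control wells' mean plus 3 SD, cut at about 15% in these data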;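 further: inhibitors lower well luminescence so higher value means more inhibition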
TTR up confirm – confirmation of human transthyretin transcription activators; shares compounds with TTR transcr act; SHSY5Y TTR promoter Gaussia luciferase, luminescence; 100% = purified Lucia enzyme wells, no cells; activation, % at 16.7 µM; 1,100 tested, under 10 active;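 active means mean activation above a set limit taken from the earlier primary screen, cut at about 11% in these data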
Each line names hits and unclear results; the compound was inactive in the other large screens (follow-up assays come after a bar, where shown).

N#C/C(=C/Nc1ccccc1)c1ccsc1	none
CCN1CCN(c2nc(-c3ccccn3)nc3ccccc23)CC1	TTR transcr act 11 | HuH7 TTR inh inactive | TTR up confirm inactive
CC(=O)N/C(=C\c1ccccc1)C(=O)N1CCOCC1	none
COc1cccc(C(=O)NC(C)C(c2cccs2)N2CCN(C)CC2)c1 (configuration not stated)	none
Cc1ccc(CCNC(=O)CN(C)S(=O)(=O)c2ccc3c(c2)c(=O)n(C)c(=O)n3C)cc1	none
O=C(CCC(=O)N1CCN(S(=O)(=O)c2ccccc2)CC1)c1cccs1	none
O=C(CNC1CCCC1)Nc1cc(Cl)ccc1[N+](=O)[O-]	none
Cc1ccccc1NCC(=O)N/N=C/c1c[nH]c2ccccc12	none
CCOc1ccc(C(NC(C)=O)c2ccc(OC)c(OC)c2)cc1 (configuration not stated)	TTR transcr act 11 | HuH7 TTR inh inactive | TTR up confirm inactive
Cc1cc(=O)[nH]c(/N=C(\N)Nc2ccc3c(c2)OCCO3)n1	none
Cc1cccc(C)c1NC(=O)CN(C)C(=O)c1cccc(S(=O)(=O)N2CCN(c3ccccc3)CC2)c1	none
Cc1[nH]c2ccc(F)cc2c1CCNC(=O)C1CCCCC1C(=O)OCC(F)(F)F (configuration not stated)	none
CSc1ccccc1C(=O)Nc1cccc(N(C)S(C)(=O)=O)c1	none
O=C(NC(=S)Nc1cccc(F)c1)c1cccc([N+](=O)[O-])c1	none
Nc1sccc1C(=O)c1ccccc1	TTR transcr act 9.9 | HuH7 TTR inh inactive | TTR up confirm inactive
CCn1nnc(C(=O)O)c1C(=O)O	TTR transcr act 9.9 | HuH7 TTR inh inactive | TTR up confirm inactive
O=C(N/N=C/c1ccc(F)cc1)c1ccc(-n2cnnn2)cc1	none
O=C(NCc1ccc(F)cc1)c1cc(-c2ccncc2)nc2ccccc12	none
CCCn1c(=O)c(Cc2ccccc2)c(O)c2ccccc21	TTR transcr act 10.7 | HuH7 TTR inh inactive | TTR up confirm inactive
Oc1ccc(/C=N/Nc2nc(-c3ccc(Cl)cc3)cc(C(F)(F)F)n2)cc1	none
O=C(CSc1ncnc2nc[nH]c12)c1ccc2ccccc2c1	none
COc1ccccc1NC(=O)C(C)N(C)CC(=O)Nc1cccc2ccccc12 (configuration not stated)	none
CN(CCc1ccccc1)C(=O)c1cccc(NC(=O)Cc2cccc(NC(=O)C3CCN(C(=O)C4CCC4)CC3)c2)c1	none
O=C(COC(=O)c1ccc(Cl)nc1)Nc1ccc(S(=O)(=O)N2CCCC2)cc1	TTR transcr act 20 | HuH7 TTR inh inactive | TTR up confirm inactive
CC(Sc1nc2c(c(=O)[nH]1)CCCC2)C(=O)Nc1ccc(S(N)(=O)=O)cc1 (configuration not stated)	none
CCCCN1CC(=O)N2[C@H]3c4ccc(OC)cc4OC[C@@H]3[C@H](c3ccccc3)[C@]2(C)C1=O	none
CN1C[C@H]2CON(C)[C@H]2C[C@H]1c1cccc(-c2ccc(C#N)cc2)c1	none
CCC(C)c1ccc(NC(=O)C2CCCN(c3ncccn3)C2)cc1 (configuration not stated)	none
CCOC(=O)N1CCN(c2cc(N(C)CCO)c([N+](=O)[O-])c3nonc23)CC1	none
Cc1cc(Br)cc2c1N(C)C(=O)C2(c1ccc(O)cc1)c1ccc(O)cc1	TTR transcr act 47 | HuH7 TTR inh inactive | TTR up confirm inactive
Cc1nc2nc(COc3ccccc3)nn2c(C)c1Cl	none
Clc1ccccc1OCCCCN1CCCCC1	none
COc1ccc(C(=O)Nc2cc(C(=O)O)cc(C(=O)O)c2)cc1Cl	none
CCCSc1nnc(NC(=O)c2ccco2)s1	none
CC(C)C[C@H]1CNC(=O)C(=O)N1C[C@H](C)NC(=O)Cc1ccccc1	TTR transcr act 15 | HuH7 TTR inh inactive | TTR up confirm inactive
COC(=O)C1=C(O)C2(C(=O)O)CC(C(=O)OC)=C(O)C(C(=O)O)(C1)C2	none
Nc1ccccc1OCP(=O)(c1ccccc1)c1ccccc1	none
COc1ccc(/C=N/NC(=O)c2cc(C34CC5CC(CC(C5)C3)C4)[nH]n2)cc1OC	none
Cc1ccccc1NC(=O)CCCSc1nc2ccccc2s1	TTR transcr act 12.5 | HuH7 TTR inh inactive | TTR up confirm inactive
Fc1cccc(F)c1-c1nc2c(s1)CCc1onc(-c3ccc(Br)cc3)c1-2	none
CCOC(=O)C1=C(C)NC(C)=C(C(=O)OC)C1c1ccco1 (configuration not stated)	TTR transcr act 12 | HuH7 TTR inh inactive | TTR up confirm inactive
Cc1ccc2c(c1)nnn2C1CCN(C(=O)NCc2ccccc2)CC1	TTR transcr act 9.7 | HuH7 TTR inh inactive | TTR up confirm inactive
COc1ccc(N(CC(=O)Nc2c(C)n(C)n(-c3ccccc3)c2=O)S(=O)(=O)c2ccccc2)cc1OC	TTR transcr act 11.6 | HuH7 TTR inh inactive | TTR up confirm inactive
O=C(NCCc1nc2ccccc2[nH]1)/C(=C/c1ccco1)NC(=O)c1ccccc1Br	none
Cc1ccc(SCc2nc(N)nc(Nc3ccccc3C)n2)cc1C	none
O=C(COC(=O)C1CC(=O)N(c2ccc3c(c2)OCCO3)C1)Nc1ccc2c(c1)CCC2 (configuration not stated)	TTR transcr act 11 | HuH7 TTR inh inactive | TTR up confirm inactive
CCC(=O)Nc1c(OC(=O)CC)ccc2c(C)cc(=O)oc12	none
COc1ccccc1NS(=O)(=O)c1cccc(NC(=O)c2cc3ccccc3oc2=O)c1	none
CCOc1cc(CNC2CCCC2)ccc1OCc1ccccc1Cl	none
Cc1csc(NC(=O)CCNS(=O)(=O)c2ccc3c(c2)c(=O)n(C)c(=O)n3C)n1	none
CCCCN1C(=O)C(O)(CC(=O)c2ccccn2)c2ccccc21 (configuration not stated)	none
O=C1CC[C@@H](O)CCN1CC[C@H](Sc1ccc(Br)cc1)c1ccccc1	none
COc1ccccc1C(=O)Oc1ccc(C(C)(C)C)cc1	none
CN(C)NC(=S)Nc1cccc(Cl)c1	none
COC(=O)c1c(C)[nH]c(C)c1C(C)=O	none
Cc1cc(C)c(NC(=O)COC(=O)C2CCCO2)c(C)c1 (configuration not stated)	none
COc1ccc(-c2nc(C)c(C(C)=O)n2O)cc1	none
CN(C)C(CNC(=S)Nc1ccccc1Cl)c1cccnc1 (configuration not stated)	none
COc1ccc(NS(=O)(=O)c2ccc(NC(=O)Cc3cccs3)cc2)cc1	none
O=C(c1ccccc1)N(Cc1nc2ccccc2c(=O)[nH]1)C1CCCC1	none
CC(C)C[C@H]1COCCS(=O)(=O)N1Cc1cccc(Cl)c1	none
COC(=O)C1CC2=C(CCCC2=O)NC1=O (configuration not stated)	none
O=C(N/N=C/C=C/c1ccccc1)c1cccnc1	none
CCCCn1c(=O)n(Cc2cccc(F)c2)c(=O)c2c1ncn2Cc1ccco1	TTR transcr act 19 | HuH7 TTR inh inactive | TTR up confirm inactive
O=C(Cn1ccc(C(F)(F)F)n1)NNC(=O)c1ccco1	none
Cn1c(SCC(=O)N2CCCCCC2)nnc1-c1ccco1	none
CC(=O)Nc1cccc(-n2nnc(SCC(=O)Nc3ccc(F)c(Cl)c3)n2)c1	none
CN1C(C(=O)NCc2cccs2)=CC(c2ccc(F)cc2)=NS1(=O)=O	none
COCCN(CC(=O)NCC1CCCO1)C(=O)CCC(=O)Nc1cc(C)ccn1 (configuration not stated)	none
COc1ccccc1N(CC(=O)NCC1CCCO1)C(=O)CNS(=O)(=O)c1ccc(Cl)cc1 (configuration not stated)	none
O=C(CN1C(=O)C(=O)c2ccccc21)c1ccc(Cl)cc1	none

Screening results (PubChem BioAssay)
